Data published in PubChem BioAssay (NCATS).
A number with no mark means an inactive call. Results filed as inconclusive are left out. Entries that show only a call come without a potency. The source made the active and inactive calls. Calls come from the whole dose curve; as a rule, active = well fitted curve in the direction sought with a large enough effect; inconclusive = small, poorly fitted or top-dose-only effect, or another doubt; inactive = no such curve, though single readings can be large; an effect the other way counts as inactive or inconclusive.

Experiments:
[1] = biological target: Cytochrome P450 2C9 (Homo sapiens) (UniProt P11712); assay: qHTS Assay for Inhibitors and Substrates of Cytochrome P450 2C9 (AID 883); note: potency is the fitted concentration of half-maximal effect; nearly all actives have a fitted effect of over 60% in size
Method in brief: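 Signal: luciferase luminescence reporting luciferin produced by CYP2C9. Conditions: 10nM enzyme, Luciferin-H 100uM at KM, 25mM KPO4, 37C, 60 min NADPH-driven reaction. Reference: 57uM sulphaphenazole as 100% inhibition.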

[2] = biological target: Cytochrome P450 3A4 (Homo sapiens) (UniProt P08684); assay: qHTS Assay for Activators of Cytochrome P450 3A4 (AID 885); note: nearly all actives have a fitted effect of over 65% in size; note: potency is the fitted concentration of half-maximal effect
Method in brief: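 Steps: enzyme/substrate mix dispensed; compound added, 10 min RT; NADPH regeneration solution added, 60 min RT; luciferin detection buffer stops reaction; 20 min later luminescence measured.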

[3] = biological target: Cytochrome P450 2D6 (Homo sapiens) (UniProt P10635); assay: qHTS Assay for Inhibitors and Substrates of Cytochrome P450 2D6 (AID 891); note: potency is the fitted concentration of half-maximal effect; nearly all actives have a fitted effect of over 60% in size
Method in brief: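 Human CYP2D6 (5 nM) with 30 uM Luciferin-ME EGE (at Km) in 100 mM KPO4, compound preincubated 10 min, then NADPH regeneration system for 60 min at room temperature. Luciferin read by luminescence; normalized to 1.43 uM quinidine.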

[4] = biological target: Cytochrome P450 2C19 (Homo sapiens) (UniProt P33261); assay: qHTS Assay for Inhibitors and Substrates of Cytochrome P450 2C19 (AID 899); details: recombinant CYP2C19, luciferin-H EGE luminescence; note: potency is the fitted concentration of half-maximal effect; nearly all actives have a fitted effect of over 60% in size
Method in brief: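 Signal comes from luciferase acting on luciferin released by CYP2C19-mediated hydroxylation of Luciferin-H EGE, 10uM (KM). Assay mix: 5nM enzyme, 50mM KPO4; 60 min at 37C with NADPH regeneration. Data normalized against 57uM ketoconazole.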

[5] = biological target: Cytochrome P450 3A4 (Homo sapiens) (UniProt P08684); assay: qHTS Assay for Inhibitors and Substrates of Cytochrome P450 3A4 (AID 884); note: nearly all actives have a fitted effect of over 50% in size
Method in brief: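 20 nM human CYP3A4 with 25 uM Luciferin-PPXE (at KM) in 200 mM KPO4, preincubated 10 min with compound; NADPH regeneration started a 60 min RT reaction. Luciferin detected by luminescence, normalized to 57 uM ketoconazole as full inhibition.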

[6] = Confirmation and Secondary Assay for Modulators of Hemoglobin Beta Chain Splicing at IVS2 654 locus (AID 910);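 note: HeLa cells stably carrying EGFP split by mutant beta-globin IVS2-654 intron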
Method in brief: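 HeLa cells stably expressing EGFP interrupted by β-globin IVS2-654 intron, seeded overnight in Opti-MEM/2% FCS, then treated 2 days at 37 °C. Restored splicing read as total peak GFP intensity per well by laser scanning cytometry (488 nm excitation, 500–520 nm emission); 500 nM antisense PNA as control.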

[7] = biological target: Guanine nucleotide-binding protein G(i) subunit alpha-1 (Homo sapiens) (UniProt P63096); assay: qHTS Assay for Inhibitors of RGS12 GoLoco Motif Activity (Green Fluorophore) (AID 879);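 note: negative values mean loss of peptide binding seen as reduced polarization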
Method in brief: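 Fluorescence polarization assay: 50 nM Gαi1 with 10 nM FITC-labeled RGS12 GoLoco peptide in 10 mM Tris pH 7.5, 150 mM NaCl, 0.1 mM GDP, 0.05% NP40, 10 min at room temperature with compound.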

[8] = Cellular Toxicity (caspase-3) HepG2 (AID 654);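 note: cells exposed to compound for 16 hours before reading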
Method in brief: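 HepG2 cells (1500/well) were treated 16 h at 37 °C in complete medium, then caspase 3/7 activity was read by Caspase-Glo luminescence. Data were normalized to DMSO and 100 uM tamoxifen; AC50 came from Hill-equation fits of qHTS concentration-response.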

[9] = Cellular Toxicity (caspase-3) SHSY5Y (AID 657); note: potency is the fitted concentration of half-maximal effect
Method in brief: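 SH-SY5Y human neuroblastoma cells (1500/well) were treated with compounds for 16 h at 37 °C, then Caspase-Glo 3/7 luminescence was read after 1 h at room temperature. Data normalized to DMSO and 10 uM staurosporine; AC50 from Hill fits.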

[10] = Cellular Toxicity (caspase-3) BJ (AID 658); details: Potency: caspase-3 activation; note: potency is the fitted concentration of half-maximal effect
Method in brief: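 BJ human foreskin fibroblasts, 1000 cells/well, treated 16 hours at 37 °C in complete medium; caspase 3/7 activity by Caspase-Glo luminescence after 1 hr at room temperature. Normalized to DMSO and 10 uM staurosporine; AC50 from Hill fits.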

[11] = Cellular Toxicity (caspase-3) SK-N-SH (AID 661); details: SK-N-SH caspase-3 activation, qHTS; caspase-3 activation: at 91.7 µM (top of the series), DMSO as zero, staurosporine as full; note: potency is the fitted concentration of half-maximal effect
Method in brief: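 Human SK-N-SH neuroblastoma cells, 1500/well, were exposed to compounds for 16 hours at 37 °C. Caspase-Glo 3/7 luminescence was normalized to DMSO (basal) and 10 uM staurosporine (100%), and AC50 came from a Hill fit.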

[12] = Cellular Toxicity (caspase-3) Hek293 (AID 664); details: HEK293 caspase-3 activation, DMSO = 0%, 100 µM tamoxifen = 100%; at 92.2 µM (top of the series);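 note: cells exposed to compound for 16 h at 37 °C before readout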
Method in brief: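 HEK293 cells in complete medium treated 16 h at 37 °C, then Caspase-Glo 3/7 luminescence read after 20 min at room temperature. Normalized to DMSO and 100 uM tamoxifen; AC50 from Hill fit of concentration-response.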

[13] = Cellular Toxicity (caspase-3) NIH 3T3 (AID 666);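 note: caspase signal read after 16 h compound exposure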
Method in brief: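 Mouse NIH 3T3 fibroblasts (1000/well) treated 16 h at 37 C; caspase-3/7 activity measured by Caspase-Glo 3/7 luminescence after 20 min. Normalized to DMSO and 100 uM tamoxifen; AC50 from Hill fits.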

[14] = Cellular Toxicity (caspase-3) HUV-EC-C (AID 656)
Method in brief: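 HUV-EC-C endothelial cells, 1000/well, were pre-incubated 5 hr at 37°C, then exposed to compounds for 16 hr at 37°C. Caspase-Glo 3/7 luminescence was read after 20 min at room temperature. AC50 came from Hill fits, normalized to DMSO and 100 uM tamoxifen.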

[15] = Cellular Toxicity (caspase-3) MRC-5 (AID 659)
Method in brief: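 MRC-5 human normal lung fibroblasts, 1500 cells/well, treated 16 h at 37 °C in complete medium. Caspase 3/7 measured by Caspase-Glo luminescence after 1 h at room temperature. Normalized to DMSO and 10 uM staurosporine; AC50 from Hill fit.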

[16] = Cellular Toxicity (caspase-3) Mesangial (AID 660)
Method in brief: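 Human renal glomerular mesangial cells, 1000/well, 5 h at 37 C before 16 h compound treatment. Caspase-Glo 3/7 luminescence after 20 min; normalized to DMSO and 100 uM tamoxifen, AC50 from Hill fit.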

[17] = Cellular Toxicity (caspase-3) H-4-II-E (AID 663);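 note: cells exposed to compound for 16 hr before readout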
Method in brief: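 Rat hepatoma H-4-II-E cells (1500/well) plated 5 hr, then exposed to compound titrations for 16 hr at 37 °C. Caspase-Glo 3/7 luminescence read after 20 min at RT; data normalized to DMSO and 100 uM tamoxifen, AC50 from Hill fits.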

[18] = Cellular Toxicity (caspase-3) N2a (AID 665);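 note: compound exposure lasted 16 h at 37 °C before readout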
Method in brief: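 Mouse N2a neuroblastoma cells, 1500 per well, treated 16 h at 37 °C in complete medium; caspase-3/7 activity by Caspase-Glo luminescence after 1 h. Normalized to DMSO and 10 uM staurosporine; AC50 from Hill fits.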

[19] = Cellular Toxicity (caspase-3) Renal Proximal Tubule (AID 667);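 note: cells exposed to compound for 16 hours at 37 °C before detection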
Method in brief: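 Primary rat proximal tubule cells, 1000/well, 5 h plating at 37 °C, then compound 16 h at 37 °C. Caspase-Glo 3/7 reagent, 1 h RT, luminescence. Normalized to DMSO (basal) and 10 uM staurosporine (100%); Hill-fit AC50.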

Cytochrome P450 2D6 (Homo sapiens), sequence (P10635 whole entry, looked up): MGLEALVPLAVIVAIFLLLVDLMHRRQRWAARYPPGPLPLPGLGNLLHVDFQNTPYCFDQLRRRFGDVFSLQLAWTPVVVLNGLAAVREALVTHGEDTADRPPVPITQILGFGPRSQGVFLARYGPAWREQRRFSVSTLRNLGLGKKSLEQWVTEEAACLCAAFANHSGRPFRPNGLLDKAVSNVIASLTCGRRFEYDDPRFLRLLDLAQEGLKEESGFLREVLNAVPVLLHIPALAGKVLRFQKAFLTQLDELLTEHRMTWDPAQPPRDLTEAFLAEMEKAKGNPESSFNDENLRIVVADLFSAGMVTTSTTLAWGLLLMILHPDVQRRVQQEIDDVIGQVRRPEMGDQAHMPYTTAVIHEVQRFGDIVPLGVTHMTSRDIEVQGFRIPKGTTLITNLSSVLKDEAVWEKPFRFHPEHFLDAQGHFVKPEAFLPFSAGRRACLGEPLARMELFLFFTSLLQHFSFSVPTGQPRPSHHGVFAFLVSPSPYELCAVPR
Cytochrome P450 3A4 (Homo sapiens), sequence (P08684 whole entry, looked up): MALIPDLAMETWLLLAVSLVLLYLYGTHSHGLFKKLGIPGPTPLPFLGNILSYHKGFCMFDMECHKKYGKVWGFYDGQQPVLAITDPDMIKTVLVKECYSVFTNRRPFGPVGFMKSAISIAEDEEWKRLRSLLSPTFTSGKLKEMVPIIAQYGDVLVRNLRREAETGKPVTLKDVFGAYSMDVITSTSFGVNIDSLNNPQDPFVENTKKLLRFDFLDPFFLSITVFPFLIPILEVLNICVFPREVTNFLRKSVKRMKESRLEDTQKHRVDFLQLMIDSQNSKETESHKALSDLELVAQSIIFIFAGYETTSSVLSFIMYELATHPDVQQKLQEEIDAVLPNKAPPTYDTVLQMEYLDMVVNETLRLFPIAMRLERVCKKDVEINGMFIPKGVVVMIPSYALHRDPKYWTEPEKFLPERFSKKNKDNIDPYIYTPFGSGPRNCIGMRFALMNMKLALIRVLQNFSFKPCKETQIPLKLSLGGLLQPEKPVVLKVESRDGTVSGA
Cytochrome P450 2C9 (Homo sapiens), sequence (P11712 whole entry, looked up): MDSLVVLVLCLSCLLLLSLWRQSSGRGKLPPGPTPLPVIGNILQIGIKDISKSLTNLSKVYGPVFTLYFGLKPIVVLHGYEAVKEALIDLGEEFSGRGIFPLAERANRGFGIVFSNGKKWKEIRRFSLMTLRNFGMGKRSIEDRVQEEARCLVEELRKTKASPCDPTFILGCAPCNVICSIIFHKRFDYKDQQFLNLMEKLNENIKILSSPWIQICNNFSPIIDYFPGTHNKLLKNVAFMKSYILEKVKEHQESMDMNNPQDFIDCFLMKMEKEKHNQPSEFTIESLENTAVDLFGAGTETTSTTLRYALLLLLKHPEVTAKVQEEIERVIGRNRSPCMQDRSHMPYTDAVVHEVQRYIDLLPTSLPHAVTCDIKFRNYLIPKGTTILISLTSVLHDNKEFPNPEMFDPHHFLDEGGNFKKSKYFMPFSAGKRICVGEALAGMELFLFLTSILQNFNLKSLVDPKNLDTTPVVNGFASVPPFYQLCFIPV
Guanine nucleotide-binding protein G(i) subunit alpha-1 (Homo sapiens), sequence (P63096 whole entry, looked up): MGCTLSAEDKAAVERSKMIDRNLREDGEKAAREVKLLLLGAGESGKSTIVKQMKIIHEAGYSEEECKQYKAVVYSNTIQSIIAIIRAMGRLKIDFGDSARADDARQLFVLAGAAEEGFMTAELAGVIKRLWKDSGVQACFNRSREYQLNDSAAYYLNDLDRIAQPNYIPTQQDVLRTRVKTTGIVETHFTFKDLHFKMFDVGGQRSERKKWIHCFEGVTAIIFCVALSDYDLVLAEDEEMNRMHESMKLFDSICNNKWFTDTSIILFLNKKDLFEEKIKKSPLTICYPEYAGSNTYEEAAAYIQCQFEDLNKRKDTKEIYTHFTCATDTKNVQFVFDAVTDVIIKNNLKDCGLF
Cytochrome P450 2C19 (Homo sapiens), sequence (P33261 whole entry, looked up): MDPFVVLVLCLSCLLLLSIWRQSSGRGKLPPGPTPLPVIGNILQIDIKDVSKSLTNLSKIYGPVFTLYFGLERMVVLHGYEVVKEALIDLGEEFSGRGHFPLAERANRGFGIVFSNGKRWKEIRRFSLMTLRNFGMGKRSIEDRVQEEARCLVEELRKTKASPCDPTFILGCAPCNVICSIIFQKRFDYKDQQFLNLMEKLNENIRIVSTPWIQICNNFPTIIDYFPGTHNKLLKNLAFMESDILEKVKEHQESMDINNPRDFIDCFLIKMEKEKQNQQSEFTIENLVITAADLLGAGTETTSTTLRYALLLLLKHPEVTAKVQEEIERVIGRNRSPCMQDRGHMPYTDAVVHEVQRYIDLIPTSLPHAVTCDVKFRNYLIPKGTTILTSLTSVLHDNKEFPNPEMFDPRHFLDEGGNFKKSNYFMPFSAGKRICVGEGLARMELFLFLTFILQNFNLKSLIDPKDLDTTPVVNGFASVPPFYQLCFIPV

Cc1cc(-c2ccc(N=Nc3ccc4c(S(=O)(=O)O)cc(S(=O)(=O)O)c(N)c4c3O)c(C)c2)ccc1N=Nc1ccc2c(S(=O)(=O)O)cc(S(=O)(=O)O)c(N)c2c1O
Potency [1]: 7.94 µM (active) | Potency [2]: inactive | Potency [3]: 15.8 µM (active) | Potency [4]: 0.199 µM (active)

O=C(O)[C@H]1CN(C/C=C/P(=O)(O)O)CCN1
Potency [5]: inactive

CC1CCC(NC(=O)N(CCCl)N=O)CC1 (centres undefined)
Potency [6]: inactive

CC(=O)[C@H]1CC[C@H]2[C@@H]3C=CC4=CC(=O)CC[C@@]4(C)[C@H]3CC[C@]12C
Potency [2]: 7.94 µM (active)

O=C(CCCCCCCCCCCCC1CCCC1)Nc1ccc(S(=O)(=O)c2ccc(NC(=O)CCCCCCCCCCCCC3CCCC3)cc2)cc1
Potency [2]: inactive | Potency [6]: inactive

Cc1cc(C)c(NC(=O)C[C@H](CC(=O)O)c2cccc3ccccc23)c(C(=O)N2CCC3(CCCC3)CC2)c1
outcome [7]: inactive | Potency [2]: inactive

CC(C)c1nc(N(C)S(C)(=O)=O)nc(-c2ccc(F)cc2)c1/C=C/C(O)CC(O)CC(=O)O (centres undefined)
Potency [2]: inactive | Potency [6]: inactive

N#Cc1ccc2c(c1)N(CCCN1CCC(O)CC1)c1ccccc1S2
Potency [6]: inactive

C[C@@](Cc1ccc(O)c(O)c1)(NN)C(=O)O
outcome [7]: inactive | Potency [2]: inactive

C=CC(C)(O)CC/C=C(\C)CCC=C(C)C (centres undefined)
Potency [6]: inactive

CC(=O)Nc1ccc(OC(=O)c2ccccc2O)cc1
Potency [6]: inactive

C=C1C(CCl)(CCl)C2(Cl)C(Cl)C(Cl)C1(Cl)C2(Cl)Cl (centres undefined)
outcome [8]: inactive | Potency [9]: 39.8 µM (active) | Potency [10]: 63.1 µM (active) | caspase-3 activation [11]: 90.5% (active) | caspase-3 activation [12]: 252% (active) | outcome [13]: inactive | Potency [2]: inactive

O=C(O)Cc1cc(I)c(Oc2ccc(O)c(I)c2)c(I)c1
Potency [1]: 5.01 µM (active)

O=C(O)[C@H]1C(=CCO)O[C@H]2CC(=O)N12
Potency [6]: inactive

CC(=O)Oc1cccc2c1C(=O)c1c(OC(C)=O)cc(C(=O)O)cc1C2=O
Potency [6]: inactive

Nc1ncnc2c1ncn2[C@H]1CC[C@@H](CO)O1
outcome [8]: inactive | outcome [14]: inactive | Potency [9]: inactive | Potency [10]: inactive | outcome [15]: inactive | outcome [16]: inactive | Potency [11]: inactive | outcome [17]: inactive | caspase-3 activation [12]: 2.37% | outcome [18]: inactive | outcome [13]: inactive | outcome [19]: inactive | Potency [5]: inactive | Potency [6]: inactive

NCC(O)CC(=O)O (centres undefined)
Potency [6]: inactive

CCOC(=O)C1=C(COCCN)NC(C)=C(C(=O)OC)C1c1ccccc1Cl (centres undefined)
Potency [6]: inactive

O=c1n(CC2CO2)c(=O)n(CC2CO2)c(=O)n1CC1CO1 (centres undefined)
outcome [8]: inactive | outcome [14]: inactive | Potency [9]: 12.6 µM (active) | Potency [10]: inactive | outcome [15]: inactive | outcome [16]: inactive | Potency [11]: 15.8 µM (active) | outcome [17]: inactive | caspase-3 activation [12]: 3.19% | outcome [18]: inactive | outcome [13]: inactive | outcome [19]: inactive

CC(=O)N=c1sc(S(N)(=O)=O)nn1C
Potency [6]: inactive

CCCOc1cc(N)ccc1C(=O)OCCN(CC)CC
Potency [3]: 2 µM (active)

CN1CCc2c(c3ccccc3n2Cc2ccccc2)C1
Potency [3]: 3.16 µM (active) | Potency [6]: inactive

O=C1c2ccccc2C(=O)c2c1ccc(O)c2O
Potency [2]: inactive | Potency [6]: inactive

COc1cc(S(C)=O)ccc1-c1nc2ncccc2[nH]1 (centres undefined)
Potency [6]: inactive

CC[C@H]1OC(=O)[C@H](C)[C@@H](O[C@H]2C[C@@](C)(OC)[C@@H](O)[C@H](C)O2)C(C)[C@@H](O[C@@H]2O[C@H](C)C[C@H](N(C)C)[C@@H]2O)[C@](C)(OC)C[C@@H](C)C(=O)[C@H](C)[C@@H](O)[C@]1(C)O (some centres undefined)
Potency [6]: inactive
